In ChEMBL document CHEMBL3988442, “University of Dundee, Small-Polar-MMV Screening Library” (2021):
Hit rate of the full screen: of about 48,000 compounds, about 13,000 (27%) showed an effect of 50% or more. Some of the results follow.

Each compound was assayed on Wolbachia pipientis (assay: Anti-Wolbachia Cell-Based Screen). Details: 5 µM.
Assay type: functional
Parameters: scale not given: in the data most compounds retested in dose-response had high values

| SMILES | Percent Effect |
| --- | --- |
| Cc1cc(NC(=O)N2CCN(C)CC2C)n(CCC#N)n1 (centres undefined) | -16.44% |
| Br.Cc1cc(C)nc(NCCC(=O)NCCn2ccnc2C)n1 | 178% |
| Cn1cc(CN2C[C@@H]3COC[C@]3(COCC3CC3)C2)cn1.O=C(O)C(F)(F)F | 100.8% |
| Cc1nc(C)c(C(C)NC(=O)NCCNc2cccc(F)c2C#N)s1 (centres undefined) | -3.673% |
| CO[C@H]1CN(Cc2cc(Cn3cncn3)c(C)cc2C)CC[C@H]1N | 13.4% |
| O=C1[C@H]2CN(c3cnccn3)C[C@H]2CN1CC1CC1 | -18.33% |
| Cc1oc(C(=O)O)cc1S(=O)(=O)Nc1cccc(-c2nccs2)c1 | 2.887% |
| CCn1nccc1S(=O)(=O)N1CCC2(CCCN(C(C)C)C2=O)C1 (centres undefined) | -32.08% |
| NC(=O)N1CCc2cc(C(=O)O)c(-c3ccsc3)nc2CC1.O=C(O)C(F)(F)F | -21.16% |
| COCc1nc(N(C)C/C=C/c2ccccc2)c2cnn(C)c2n1 | -13.22% |
| OC1(CN(Cc2cccnc2)C2CCCCC2)CNCCOC1 (centres undefined) | 96.56% |
| CC(Cc1ccco1)NC(=O)CSc1nnc[nH]1 (centres undefined) | -0.3206% |
| Cc1nc(-c2ccccc2)sc1CSCCC(N)=O | 7.014% |
| Cc1ncc(CN2CCC(c3ccnn3C)CC2)n1-c1ccccc1 | 4.232% |
| COCCN1CCC(CNC(=O)C2(C#N)CCCCC2)CC1 | -10.25% |
| Cc1cc(C)c2nc(CN3CC[C@@H](O)C3)cc(O)c2c1 | -21.84% |
| CCC(=O)N1CCC1c1cc(NC2CCCC2)nc(C)n1 (centres undefined) | 124.3% |
| Cc1nnc(CN2CCCC(CCc3ccccc3C(F)(F)F)C2)o1 (centres undefined) | 7.283% |
| OC(CN1CCOCC1)c1cc(Cl)ccc1Cl (centres undefined) | 1.615% |
| O=C(Cn1cc(C2CC2)nn1)NC(c1cc(F)ccc1F)C1CC1 (centres undefined) | -5.532% |
| CNc1cncc(C2CCCN2Cc2ccn(C)n2)n1 (centres undefined) | 90.43% |
| Cc1ncccc1NC(=O)[C@H]1C[C@@H]2CCN(Cc3ccsc3)C[C@H]2O1.O=C(O)C(F)(F)F.O=C(O)C(F)(F)F | -7.023% |
| CCNC(=O)N1CCCC(c2noc(CC)n2)C1 (centres undefined) | -3.898% |
| O=C(c1cccnc1-n1cncn1)N1CCN(C2CCCC2)CC1 | 9.271% |
| O=C(Nc1ccccc1)C1CN(CC2CCOCC2)CC12CCOCC2.O=C(O)C(F)(F)F (centres undefined) | -3.242% |
| Cc1cc(NC(=O)N2CCN(C)CC2C)n(C)n1 (centres undefined) | -19.14% |

| SMILES | Percent Effect |
| --- | --- |
| Cc1ccc(CN(Cc2ncc[nH]2)C2CC(C)(C)NC(C)(C)C2)o1.O=C(O)CC(O)(CC(=O)O)C(=O)O | 124% |
| COc1cccn(CC(=O)N(C)Cc2ccoc2)c1=O | -6.863% |
| CCC(CC)N(C)S(=O)(=O)c1ccc(CCNC(C)=O)s1 | -16.74% |
| COc1ccc(C)cc1-n1cnnc1CC1CCNCC1 | 5.267% |
| Cc1c[nH]nc1C1CCN(C(=O)C2CCOCC2)C1 (centres undefined) | 146.2% |
| Cc1cccc(NC(=O)N(CCC(F)(F)F)C[C@H](O)CO)c1 | -5.672% |
| COc1cccc(N2CCN(C(=O)[C@H](O)C3CCCCC3)CC2=O)c1 | -19.32% |
| CCC(NC(=O)c1ccc(OC)nn1)c1nc(C(F)(F)F)cs1 (centres undefined) | -7.754% |
| Cc1ccc(N2CCCC(NCc3ccc(C)s3)C2)nn1 (centres undefined) | 102.5% |
| COc1ccc(NC(=O)C2CCOC2)c(N2CCN(C(C)=O)CC2)n1 (centres undefined) | 4.465% |
| Cn1ccnc1CNc1ccc(F)c(N2CCCS2(=O)=O)c1 | 0.7519% |
| O=C(NC1CC1)C1CCN(Cn2nc(-c3ccccc3)oc2=O)CC1 | 10.01% |
| CC[C@@H]1N(CC2CCOCC2)CCC[C@]12CCC(=O)N2.O=C(O)C(F)(F)F | -7.738% |
| CCNc1ccc(-c2ccnc3c2ccn3C)nn1 | -1.559% |
| O=C(O)C(F)(F)F.O=S(=O)(C1CC1)N1CCOCC2(CCN(c3ccccn3)C2)C1 (centres undefined) | 8.73% |
| NC(=O)NC(CC(=O)NCCc1ccc(F)cc1)c1ccccc1 (centres undefined) | 2.194% |
| Cc1ccc(CN(C)C(=O)c2n[nH]c(N)c2-c2ccccc2)o1 | 90.65% |
| CC(=O)N(C)C1CCCc2nc(C)sc21 (centres undefined) | -2.267% |
| Cc1cnc(N2Cc3nccn3CC(Cn3nc(C)nc3C)C2)nc1 (centres undefined) | 1.951% |
| Cc1ccc(F)c2c1N(C(=O)Cc1c(C)nn(C)c1C)CCC2 | 55.91% |
| CCCn1ncc(C2CC(=O)NCc3nc4sc(C)cn4c32)c1C (centres undefined) | 0.1811% |
| Cc1cc(C)n(CC2CCCCN2C(=O)c2cnn(C)c2)n1 (centres undefined) | -4.108% |
| CCCn1ccnc1CN1CCC(Oc2cccc(F)c2)(C(=O)O)CC1 | -7.212% |
| CN1CCN(Cc2cn3c(n2)CN(C(=O)N2CCOCC2)CC3)CC1.O=C(O)C(F)(F)F.O=C(O)C(F)(F)F | -14.48% |
| O=C(c1cc[nH]n1)N1CCCC(c2cccc(-n3ccnc3)n2)C1 (centres undefined) | -0.007784% |
| COCC(=O)N1CCCC1c1csc(Nc2cnccn2)n1 (centres undefined) | 91.87% |

| SMILES | Percent Effect |
| --- | --- |
| CN(C)Cc1ccc(C2CCCCN2C(=O)c2ncccc2O)cc1 (centres undefined) | 1.796% |
| CCN1CCN(C(=O)C(C)SC)CC1 (centres undefined) | -3.808% |
| CC(C)CNC1(Cc2cc(-c3ccccc3)on2)COC1 | -15.39% |
| CCN1C[C@H]2CCN(c3ncccn3)CC[C@H]2S1(=O)=O | 3.931% |
| CNC(=O)C1(CCCc2ccncc2)CCCCN1.Cl (centres undefined) | 104.3% |
| CNC(=O)CC1CC2(CCNCC2)c2cc(F)ccc21 (centres undefined) | 95.41% |
| OC(CN1CC(n2cccn2)C1)c1ccc2c(c1)OCCO2 (centres undefined) | -60.78% |
| Cc1nsc(NC(=O)N2CCc3sccc3C2)n1 | 105.8% |
| CCNc1ncc(C(=O)NC(c2ccccc2)c2ccco2)cn1 (centres undefined) | -3.465% |
| CCc1ncc(C(=O)NCCNc2ccncc2)s1 | 82.39% |
| CS(=O)(=O)N1CCC(CNc2c(Cl)cccc2C#N)CC1 | 98.55% |
| Cc1csc(CN2C[C@@H]3CN(S(C)(=O)=O)CCO[C@@H]3C2)n1 | -30.25% |
| Cc1ccc([C@@H]2CN(S(=O)(=O)c3cc(C)ccc3F)C[C@H]2N(C)C)cc1 | -17.89% |
| CCN(Cc1noc(CC(C)C)n1)Cc1ccccc1C(=O)O | 3.594% |
| CCOc1cccc(NC(=O)c2cnc(C)cn2)n1 | 87.8% |
| CN(C)C(=O)C1CN(Cc2cscn2)CCN(S(C)(=O)=O)C1 (centres undefined) | 29.17% |
| Cc1cnc(C(=O)N2C[C@H]3CCCC(OCc4cccnc4)[C@H]3C2)cn1 (some centres undefined) | -8.577% |
| O=C1Nc2ccccc2CNC12CCN(CC1CCCC1)CC2 | 118.7% |
| O=C(O)C(F)(F)F.O=C(c1cnoc1)N1CCC[C@]2(C[C@@H](OCc3ccccn3)CO2)C1 | 20.74% |
| CSCc1ccc(CNCCN2CCOCC2)o1 | -4.251% |
| COc1ccc2c(c1)CN(C)C(=O)CCN2CC(O)C(C)(C)C (centres undefined) | 100.8% |
| CN1CC(C(=O)NCc2cccnc2OCC(F)(F)F)CC1=O (centres undefined) | 1.673% |
| O=S(=O)(c1cc(F)ccc1F)N1CCCC1c1ccncc1 (centres undefined) | 90.37% |
| Cc1ccc(Oc2cc(CN)ccn2)cc1C.Cl | 95.86% |
| O=C(NCC1(c2ccc(F)cc2)CCC1)N1CCC2(C1)OCCO2 | -19.46% |
| CCn1nc(C(=O)N2CCCC2c2noc(C)n2)ccc1=O (centres undefined) | 2.469% |

| SMILES | Percent Effect |
| --- | --- |
| CCOc1cc(F)ccc1NC(=O)N(C(C)CS(C)(=O)=O)C1CC1 (centres undefined) | -6.232% |
| CCN(C(=O)NCCc1ccc(C)cc1C)C(C)CS(C)(=O)=O (centres undefined) | -11.16% |
| CC(NC(C)(C)CN)c1ccccc1 (centres undefined) | -0.2011% |
| Cn1ccnc1CN1CCO[C@H]2C(CNC(=O)c3ccco3)CC[C@@H]21.O=C(O)C(F)(F)F (some centres undefined) | -4.038% |
| Cn1ccnc1SCc1nc(C(C)(C)NC(=O)OC(C)(C)C)no1 | 4.931% |
| c1ccc(-c2ncc(CNC3CCc4ncnn4C3)cn2)cc1 (centres undefined) | 5.444% |
| Cc1nc(-c2ccccc2)sc1C(=O)N(C1CC1)C1CC(=O)NC1=O (centres undefined) | -7.701% |
| Cc1cccc(-n2cnc(Cl)c2C(=O)O)c1 | 93.89% |
| CNS(=O)(=O)c1cccc(C(C)NCc2ccccc2)c1 (centres undefined) | -4.826% |
| COc1cc(N2CCC3(C2)CN(c2cccnc2)C(=O)CN3C)ncn1 (centres undefined) | -13.12% |
| O=C(c1cccc(O)c1)N1C[C@@H](CN2CCCCC2)[C@@H](CO)C1 | 36.38% |
| COc1ccc2c(c1)OCC(Cc1cncc(N)c1)C2 (centres undefined) | -0.2819% |
| Cc1cc2cc(C(=O)N3C[C@H](O)[C@]4(CCCO4)C3)ccc2o1 | 113.6% |
| Cc1cc(NC(=O)c2nc(N3CCCC3)ncc2Cl)nc(C(C)C)n1 | -9.396% |
| CNc1nc(CNC(=O)Nc2ccc(OC)cc2C)cs1 | 10.14% |
| COc1cc(F)ccc1N(C)Cc1ccncc1 | -8.772% |
| O=C(Cc1ccsc1)N1CCC2(CCCN(CC3CCOCC3)C2)C1 (centres undefined) | -0.5355% |
| COc1ccc(NC(=O)CCC2CCCN(Cc3ncon3)C2)cc1Cl (centres undefined) | 9.109% |
| O=C(CCc1cc(O)no1)N1CCC(Cc2ccc(F)cc2)CC1 | -4.234% |
| CN(Cc1ccc(O)cc1)C(=O)NCc1nnc2n1CCCCC2 | 89.08% |
| CC(C)CNC(=O)CN1C=Nc2ccccc2S1(=O)=O | -1.925% |
| COc1cc(CNc2nncs2)cc(OC)c1OC | -2.056% |
| CCc1ccc(CN2CCN(c3ccc(C#N)cc3)C(=O)C2)nc1 | -14.58% |
| OC[C@H]1CCCN1c1nccc(-c2c[nH]nc2C2CCCCC2)n1 | 103.3% |
| CCc1cc(N2CCC(NCCc3nc(C)c(C)s3)CC2)nc(C)n1 | 99.23% |
| O=C(CCOc1cccc(F)c1)N1CCCC(n2cccn2)C1 (centres undefined) | 114% |
